High-throughput results: PubChem, National Center for Advancing Translational Sciences (NCATS)
TDP1 cell CPT – DT40-hTDP1 cell growth loss with CPT | 420,000 compounds, 12% hits | Potency, µM (top dose mostly 46.2 µM), usual class: inhibitors | AID 686979 | chicken DT40 Tdp1-/-;hTDP1 cells + 20 nM CPT, ATP luminescence, 48 h; further: nearly all actives have a fitted effect of over 55% in size
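Chicken DT40 Tdp1-/- cells stably complemented with human TDP1 were seeded at 400 cells/well in medium containing 20 nM camptothecin, exposed to pin-transferred compounds, and grown at 37 °C for at least 48 hr. Viability was read as ATP luminescence.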
Giardia kill – kills Giardia lamblia. Giardia lamblia trophozoite viability. activity change, % at 7.66 µM, hits read low. 340,000 compounds, 0.15% hits; in the data active means activity change below about -80%; inconclusive means between about -30% and that limit;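 further: parasites exposed to compound for two days anaerobically before the ATP read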
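Each well holds 100 Giardia trophozoites and compound. After two days (48 hrs) at 37 deg C in anaerobic conditions, ATP is quantified by luminescence.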
ELG1 DNA repair – ELG1-dependent DNA repair inhibition; HEK293T ELG1-luciferase reporter, luminescence, 16 h; DNA damage induced by 5-fluorouridine; Potency, µM (titrated, usually from 46.1 µM), most hits filed as inhibitors; 330,000 compounds, 2.3% hits; AID 504467; further: nearly all actives have a fitted effect of over 55% in size
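In this reporter screen, reduction of luminescence relative to DMSO vehicle indicated activity. Compounds and 5-fluorouridine were added together to 2,000 cells per well, incubated for 16 hr at 37 °C, then developed with ONE-Glo.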
TDP1 cell noCPT – qHTS for Inhibitors of human tyrosyl-DNA phosphodiesterase 1 (TDP1): qHTS in cells in absence of CPT; Potency, µM (top dose mostly 46.2 µM), actives largely listed as inhibitors; AID 686978, 2013; 420,000 compounds, 15% hits; DT40 Tdp1-/- hTDP1 cells, no CPT, ATP luminescence, 48 h; further: nearly all actives have a fitted effect of over 55% in size
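Luminescent ATP content (CellTiter-Glo) served as the growth readout. Knockout chicken DT40 cells expressing human TDP1 were exposed to compounds without camptothecin for a minimum 48 hr at 37 °C.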
TDP1 block – blocks human tyrosyl-DNA phosphodiesterase 1; Q9NUW8; recombinant TDP1, AlphaScreen DNA substrate cleavage; Potency, µM (series often up to 130 µM), hits mostly inhibitors; 350,000 compounds, 0.28% hits; further: nearly all actives have a fitted effect of over 40% in size
Target sequence (Q9NUW8 whole entry, looked up): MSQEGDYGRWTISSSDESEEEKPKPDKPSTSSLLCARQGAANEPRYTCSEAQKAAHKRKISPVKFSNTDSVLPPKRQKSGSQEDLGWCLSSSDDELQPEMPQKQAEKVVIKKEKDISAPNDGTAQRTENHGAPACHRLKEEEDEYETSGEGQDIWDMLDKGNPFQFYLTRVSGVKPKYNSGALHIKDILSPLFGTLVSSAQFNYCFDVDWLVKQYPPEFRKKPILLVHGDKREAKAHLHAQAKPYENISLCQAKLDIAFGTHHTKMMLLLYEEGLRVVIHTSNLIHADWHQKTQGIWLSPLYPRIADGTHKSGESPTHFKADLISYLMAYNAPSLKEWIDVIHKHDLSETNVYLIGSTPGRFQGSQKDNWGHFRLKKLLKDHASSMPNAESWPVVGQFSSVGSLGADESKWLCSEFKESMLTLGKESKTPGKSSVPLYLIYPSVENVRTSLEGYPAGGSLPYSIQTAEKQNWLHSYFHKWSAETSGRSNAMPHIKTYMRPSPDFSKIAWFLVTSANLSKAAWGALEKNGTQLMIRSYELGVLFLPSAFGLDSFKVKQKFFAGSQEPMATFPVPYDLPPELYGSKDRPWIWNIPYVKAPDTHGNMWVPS
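Here, a 5' biotin and 3' phosphotyrosine-FITC DNA oligonucleotide reports Tdp1 activity: intact substrate bridges AlphaScreen beads, while cleavage leaves a 3' phosphate and drops signal. All incubations at room temperature.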
IL1B secr inh – inflammasome signaling inhibition, IL-1 beta readout; activity change, % at 57.5 µM; 360,000 compounds, 4.7% hits; THP-1 LPS/ATP IL-1B secretion, AlphaLISA, 16 h; active compounds read low; in the data active means activity change below about -50%; inconclusive means mostly about -30% to -49%
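Secreted IL-1B measured by AlphaLISA bead assay after 16 h compound exposure of THP-1 cells; compounds (final up to 57.5 uM) added 1 h before LPS (250 ng/mL) and ATP (1.25 mM) stimulation; lower signal means less secretion.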
Hits are given with their value. In the library only some 19% were active in any assay of this set; here they are far more common. Unless noted, the call rests on the fitted dose curve; in most records, active means well fitted curve in the direction sought with a large enough effect; inconclusive means small, poorly fitted or top-dose-only effect, or another doubt; inactive means no such curve, though single readings can be large; an effect the other way counts as inactive or inconclusive.

`O=C(c1ccccc1Cl)N(Cc1ccco1)c1ccccn1` gave TDP1 cell CPT inconclusive, TDP1 cell noCPT inconclusive and TDP1 block inactive.
Screening NC(=NCc1ccccc1)NC(=O)c1nc(Cl)c(N)nc1N returned TDP1 cell CPT 10.3µM, Giardia kill inactive, TDP1 cell noCPT 23.1µM, TDP1 block inactive and IL1B secr inh -60.7.
O=C(c1cccc(F)c1)N1CCC[C@@]2(CCN(Cc3ccccc3)C2)C1 was read as TDP1 cell CPT inactive and TDP1 cell noCPT inactive.
N/N=C/C(=N\Nc1ccc(Cl)cc1)C(=O)c1ccncc1 was read as TDP1 cell CPT inactive, Giardia kill inactive, ELG1 DNA repair inactive, TDP1 cell noCPT inactive and IL1B secr inh -51.
For C#CCNC(=O)C[C@@H]1C[C@@]2(C(=O)OCC)CCC=C2N(CCC2=CCCCC2)C1=O the results were TDP1 cell CPT inconclusive, TDP1 cell noCPT inconclusive and IL1B secr inh inactive.
`Cc1oc(-c2ccccc2Cl)nc1CS(=O)(=O)CC(=O)NCCN1CCOCC1` gave TDP1 cell CPT inactive, Giardia kill inactive, ELG1 DNA repair inactive, TDP1 cell noCPT inactive and IL1B secr inh inactive.
Screening Nc1cc(N)cc(N)c1 returned TDP1 cell CPT 4.5µM and TDP1 cell noCPT 4.5µM.
For CCC(CC)c1nnc(NC(=O)c2cccnc2SC)s1 the results were TDP1 cell CPT inactive, Giardia kill inactive, ELG1 DNA repair inactive, TDP1 cell noCPT inactive, TDP1 block inactive and IL1B secr inh inactive.
O=C(Nc1nnc(-c2ccccc2)o1)c1cccc(N2C(=O)CCC2=O)c1 was read as TDP1 cell CPT inconclusive, Giardia kill inactive, ELG1 DNA repair inactive, TDP1 cell noCPT inconclusive, TDP1 block inactive and IL1B secr inh inactive.
CCOc1ccc(CNC(=O)c2cc3ccccn3n2)cc1OC was read as TDP1 cell CPT inactive, TDP1 cell noCPT inactive and TDP1 block inactive.
Screening Cc1cc(C)c(C#N)c(SCCS(=O)(=O)c2ccc(C(C)(C)C)cc2)n1 returned TDP1 cell CPT 13µM, Giardia kill inactive, ELG1 DNA repair inactive, TDP1 cell noCPT 21µM, TDP1 block inactive and IL1B secr inh inactive.
Cc1cccc(NC2=C(Cl)C(=O)OC2OC(=O)c2ccco2)c1 (stereo not given) was read as TDP1 cell CPT 20.6µM, Giardia kill inactive, ELG1 DNA repair inactive, TDP1 cell noCPT 20.6µM, TDP1 block inactive and IL1B secr inh inactive.
`CC1(c2ccccn2)Nc2ccccc2-c2nc3ccccc3n21` (stereo not given) gave TDP1 cell CPT 18µM, Giardia kill inactive, ELG1 DNA repair inconclusive, TDP1 cell noCPT 16µM, TDP1 block inactive and IL1B secr inh inactive.
`O=C(/C=C/c1ccc([N+](=O)[O-])cc1)N1CCN(Cc2ccccc2)CC1` gave TDP1 cell CPT inconclusive, Giardia kill inactive, ELG1 DNA repair inactive, TDP1 cell noCPT inconclusive, TDP1 block inactive and IL1B secr inh inactive.
`CCOc1ccccc1NC(=O)Cn1c(=O)n(CC(=O)NCc2ccccc2Cl)c(=O)c2sccc21` gave TDP1 cell CPT 8.2µM, TDP1 cell noCPT 9.2µM and TDP1 block inactive.
O=C(CNC(=O)c1ccccc1Cl)NCCc1cccs1 was read as TDP1 cell CPT inactive, Giardia kill inactive, ELG1 DNA repair inconclusive, TDP1 cell noCPT inactive, TDP1 block inactive and IL1B secr inh inactive.
`Cn1cccc1/C=N/NC(=O)Cc1cccc2ccccc12` gave TDP1 cell CPT inconclusive, Giardia kill inactive, ELG1 DNA repair 13µM, TDP1 cell noCPT 12µM, TDP1 block inactive and IL1B secr inh inactive.
NS(=O)(=O)c1cccc(NC(=O)COC(=O)c2cc(-c3ccc(Cl)cc3)nc3ccccc23)c1 was read as TDP1 cell CPT inconclusive, Giardia kill inactive, ELG1 DNA repair inconclusive, TDP1 cell noCPT inconclusive, TDP1 block inactive and IL1B secr inh inconclusive.
Oc1c(Br)cc(Br)cc1C=Nc1cccnc1 was read as TDP1 cell CPT inconclusive, Giardia kill inactive, ELG1 DNA repair inactive, TDP1 cell noCPT 21µM and IL1B secr inh inactive.
`COc1ccc(-c2csc(Nc3ccc(S(N)(=O)=O)cc3)n2)cc1` gave TDP1 cell CPT inconclusive, Giardia kill inactive, ELG1 DNA repair 16.4µM, TDP1 cell noCPT inconclusive, TDP1 block inactive and IL1B secr inh inconclusive.
Screening COc1ccc(C(CC(=O)O)NC(=O)COc2ccc(C)cc2)cc1OC (stereo not given) returned TDP1 cell CPT inactive, Giardia kill inactive, ELG1 DNA repair inactive, TDP1 cell noCPT inactive, TDP1 block inactive and IL1B secr inh inactive.
Cc1ccc(-c2cn(-c3cccc(Cl)c3)c(S(=O)(=O)CC(=O)Nc3ccccc3F)n2)cc1 was read as TDP1 cell CPT inconclusive, TDP1 cell noCPT inconclusive and TDP1 block inactive.
O=[N+]([O-])c1cc(-c2nc(-c3ccccc3)no2)ccc1NCCc1ccccc1 was read as TDP1 cell CPT inactive, TDP1 cell noCPT inactive and TDP1 block inactive.
Screening O=C(c1ccccc1)c1ccc(OCCCN2CCCC2)cc1 returned TDP1 cell CPT inactive, Giardia kill inactive, ELG1 DNA repair inconclusive, TDP1 cell noCPT inactive, TDP1 block inactive and IL1B secr inh inactive.
For CCCCNC(=O)C(CC)Sc1nnc(-c2ccc(OC)c(OC)c2)c(-c2ccc(OC)c(OC)c2)n1 (stereo not given) the results were TDP1 cell CPT inactive, TDP1 cell noCPT inactive and TDP1 block inactive.
Screening Cc1c(Cc2ccccc2)sc(/N=C/c2c(O)ccc3ccccc23)c1C(N)=O returned TDP1 cell CPT 23.1µM, Giardia kill inactive, ELG1 DNA repair inconclusive, TDP1 cell noCPT inconclusive, TDP1 block inactive and IL1B secr inh inactive.
Cc1ccc(-n2c3c(c(=O)[nH]c2=O)C(NC(=O)c2ccccc2F)(C(F)(F)F)C(=O)N3)cc1C (stereo not given) was read as TDP1 block inactive.
For N#Cc1cccc(OC2=NS(=O)(=O)c3ccccc32)c1 the results were TDP1 block inactive.
`Cc1cccc(CNc2ncncc2-c2ccccc2CN(C)C)c1` gave TDP1 cell CPT inactive and TDP1 cell noCPT inactive.
`Cc1cc(=O)n2[nH]c(-c3ccc(C(C)(C)C)cc3)cc2n1` gave TDP1 cell CPT 18.4µM, Giardia kill inactive, ELG1 DNA repair inconclusive, TDP1 cell noCPT 20.6µM, TDP1 block inactive and IL1B secr inh inactive.
Screening CN(c1ccc(OCC(=O)N2CCN(c3ccc(F)cc3)CC2)cc1)S(=O)(=O)c1cccs1 returned TDP1 cell CPT inconclusive, Giardia kill inactive, ELG1 DNA repair inconclusive, TDP1 cell noCPT 26µM, TDP1 block inactive and IL1B secr inh inactive.
O=[N+]([O-])c1cc(CN2CCCC2)ccc1Sc1ccc(Cl)cc1 was read as TDP1 cell CPT 10.3µM, Giardia kill inactive, ELG1 DNA repair inactive, TDP1 cell noCPT 8.2µM, TDP1 block inactive and IL1B secr inh inactive.
Screening Cc1oc(-c2ccc(Cl)cc2)nc1CS(=O)CC(=O)NCCCN1CCN(Cc2ccccc2)CC1 (stereo not given) returned TDP1 cell CPT 14.6µM, Giardia kill inactive, ELG1 DNA repair inconclusive, TDP1 cell noCPT inconclusive, TDP1 block inactive and IL1B secr inh -79.5.
